# Data taken from the supplement of paper PMC11018630.
# Where a name gives a salt, the structure may show the parent alone. ± gives the standard deviation of the averaged measurements. The full ranking holds about 1,100 compounds; the median of “day of extracellular matrix detachment from plate” is about 16, and the lowest 2% start at about 10. Many of the other results were omitted from the sample, so the lowest values are more common in it than they were. Where a SMILES comes first, the peptide text is derived from it. Bridges are numbered along the chain shown (N, C = ends). [ ]: non-standard residue; d: D form. Orn = NCCC[C@H](N)C(=O)O; Mpa = O=C(O)CCS
# System: RDEB dermal fibroblasts EB71
# Assay: day of extracellular matrix detachment from plate (days); higher = delayed detachment (less fibrotic matrix)
# Settings: compound concentration: 10 uM
row,Structure (SMILES),day of extracellular matrix detachment from plate
1,O=C(O)CCCN1CCC(O[C@@H](c2ccc(Cl)cc2)c2ccccn2)CC1 [Bepotastine Besilate],18.7 ± 4
2,CCOc1ccc(C[C@H]2NC(=O)CCSSC[C@@H](C(=O)N3CCC[C@H]3C(=O)N[C@@H](CCCN)C(=O)NCC(N)=O)NC(=O)[C@H](CC(N)=O)NC(=O)[C@H]([C@@H](C)O)NC(=O)[C@H]([C@@H](C)CC)NC2=O)cc1 [Atosiban Acetate] ([Mpa][dY](Et)ITNCP[Orn]G-NH2; disulfide 1-6),19 ± 3
3,C=C1c2cccc(O)c2C(=O)C2=C(O)[C@]3(O)C(=O)C(C(N)=O)=C(O)[C@@H](N(C)C)[C@@H]3[C@@H](O)[C@H]12 [Methacycline HCl],17 ± 1.7
4,C[C@H]1C[C@H]2[C@@H]3CCC4=CC(=O)C=C[C@]4(C)[C@H]3C(=O)C[C@]2(C)[C@@]1(O)C(=O)CO [Meprednisone],18.3 ± 8.1
5,C[C@]12C=CC(=O)C=C1CC[C@@H]1[C@@H]2C(=O)C[C@@]2(C)[C@H]1CC[C@]2(O)C(=O)CO [Prednisone],10.3 ± 1.1
6,C[C@H]1C[C@@H]2[C@H](C(=O)C[C@@]3(C)[C@H]2CC[C@]3(O)C(=O)CO)[C@@]2(C)C=CC(=O)C=C12 [Methylprednisone],18.3 ± 4
7,CCOC(=O)C1=C[C@@H](OC(CC)CC)[C@H](NC(C)=O)[C@@H](N)C1 [Oseltamivir Phosphate],20 ± 1.7
8,OC1(c2ccc(Cl)c(C(F)(F)F)c2)CCN(CCCC(c2ccc(F)cc2)c2ccc(F)cc2)CC1 [Penfluridol],25.5 ± 5
9,Cc1nc(C)c(Cl)c(O)c1Cl [Clopidol],18 ± 1.7
10,NC(=O)N1CCC(CC(=O)N2CCC([C@H]3c4ncc(Br)cc4CCc4cc(Cl)cc(Br)c43)CC2)CC1 [Lonafarnib],25
11,CCOC(=O)C1=C(C)NC(C)=C(C(=O)OCC)C1c1ccccc1/C=C/C(=O)OC(C)(C)C [Lacidipine],19.3 ± 6.3
12,CCC(=O)NCC[C@@H]1CCc2ccc3c(c21)CCO3 [Ramelteon],9.67 ± 1.1
13,Cc1ccc(C(=O)c2ccc(CC(=O)O)n2C)cc1 [Tolmetin Sodium],19.3 ± 1.1
14,Clc1cccc(Cl)c1NC1=NCCN1 [Clonidine HCl],11 ± 1.7
15,COc1nc(C)nc(Cl)c1NC1=NCCN1 [Moxonidine],10 ± 1.7
16,O=S(=O)(O)CCCS(=O)(=O)O [Eprodisate (disodium)],18
17,FC(F)(F)c1ccc(/C=C/c2nc(COc3ccc(CCCCn4ccnn4)cc3)co2)cc1 [Mubritinib (TAK 165)],15.7 ± 6.3
18,Cc1nc(C(=O)NCC(=O)O)c(O)c2ccc(Oc3ccccc3)cc12,23.7 ± 2.3
19,Nc1nc(=O)c2nc(CNc3ccc(C(=O)N[C@@H](CCC(=O)O)C(=O)O)cc3)cnc2[nH]1 [Folic acid],17
20,O=C1CCc2cc(OCCCCc3nnnn3C3CCCCC3)ccc2N1 [Cilostazol],10.3 ± 1.1
21,O=C1CCc2ccc(OCCCCN3CCN(c4cccc(Cl)c4Cl)CC3)cc2N1 [Aripiprazole],19.3 ± 6.3

row,Structure (SMILES),day of extracellular matrix detachment from plate
1,Cn1nnc2c(C(N)=O)ncn2c1=O [Temozolomide],9.67 ± 1.1
2,Nc1c(CC(=O)O)cccc1C(=O)c1ccc(Br)cc1 [Bromfenac Sodium],13
3,CC1(C)S[C@@H]2[C@H](NC(=O)[C@H](NC(=O)N3CCN(S(C)(=O)=O)C3=O)c3ccccc3)C(=O)N2[C@H]1C(=O)O [Mezlocillin Sodium],13
4,Cc1cccc(-c2nn3c(c2-c2ccnc4ccc(C(N)=O)cc24)CCC3)n1,29.5 ± 9.2
5,CCN(CCCc1ccccc1)CCCc1ccccc1 [Alverine Citrate],18
6,C=CCc1cc(OC)c(O)c(C(=O)NCCO)c1 [Alibendol],15.7 ± 6.3
7,Nc1ccc(/N=N/c2ccccc2)c(N)n1 [Phenazopyridine HCl],13
8,C[C@@H](NCCCc1cccc(C(F)(F)F)c1)c1cccc2ccccc12 [Cinacalcet HCl],12.3 ± 1.1
9,NS(=O)(=O)c1ccc(C(=O)O)cc1 [Carzenide],12.3 ± 2.3
10,CC[C@H](C)C(=O)O[C@H]1C[C@H](O)C=C2C=C[C@H](C)[C@H](CC[C@@H](O)C[C@@H](O)CC(=O)O)[C@H]21 [Pravastatin sodium],20 ± 1.7
11,O=C(NC(Cc1cc(=O)[nH]c2ccccc12)C(=O)O)c1ccc(Cl)cc1 (configuration not stated) [Rebamipide],15.7 ± 6.3
12,CC1(C)[C@@H](OC(=O)CCC(=O)O)CC[C@]2(C)[C@H]3C(=O)C=C4[C@@H]5C[C@@](C)(C(=O)O)CC[C@]5(C)CC[C@@]4(C)[C@]3(C)CC[C@@H]12 [Carbenoxolone Sodium],13
13,CC[C@H](C)C[C@H](C)CCCCCCCCC(=O)N[C@H]1C[C@@H](O)[C@@H](NCCN)NC(=O)[C@@H]2[C@@H](O)CCN2C(=O)[C@H]([C@H](O)CCN)NC(=O)[C@H]([C@H](O)[C@@H](O)c2ccc(O)cc2)NC(=O)[C@@H]2C[C@@H](O)CN2C(=O)[C@H]([C@@H](C)O)NC1=O [Caspofungin Acetate],18
14,CC(CCc1ccc(O)cc1)NCC(O)c1ccc(O)cc1 (configuration not stated) [Ractopamine HCl],13
15,N#CC[C@H](C1CCCC1)n1cc(-c2ncnc3[nH]ccc23)cn1,16
16,Cc1cn(-c2cc(NC(=O)c3ccc(C)c(Nc4nccc(-c5cccnc5)n4)c3)cc(C(F)(F)F)c2)cn1 [Nilotinib (AMN-107)],30.5 ± 6
17,O=c1oc2c(O)c(O)cc3c(=O)oc4c(O)c(O)cc1c4c23 [Ellagic acid],10.3 ± 1.1
18,CO/N=C(\C(=O)N[C@@H]1C(=O)N2C(C(=O)O)=C(CSc3nnnn3C)CS[C@H]12)c1csc(N)n1 [Cefmenoxime hydrochloride],18 ± 1.4
19,CCN1CCN(C(=O)N[C@@H](C(=O)N[C@@H]2C(=O)N3C(C(=O)O)=C(CSc4nnnn4C)CS[C@H]23)c2ccc(O)cc2)C(=O)C1=O [Cefoperazone],10.3 ± 1.1
20,CCN1CCN(C(=O)N[C@@H](C(=O)N[C@@H]2C(=O)N3[C@@H]2SC(C)(C)[C@@H]3C(=O)O)c2ccccc2)C(=O)C1=O [Piperacillin Sodium],13
21,CC(C)[C@H]1C(=O)N[C@@H](CCCNC(=N)N)C(=O)NCC(=O)N[C@@H](CC(=O)O)C(=O)N[C@H](Cc2ccccc2)C(=O)N1C [Cilengitide],6

row,Structure (SMILES),day of extracellular matrix detachment from plate
1,CCCCCCCCCC(=O)N[C@@H](Cc1c[nH]c2ccccc12)C(=O)N[C@H](CC(N)=O)C(=O)N[C@@H](CC(=O)O)C(=O)N[C@@H]1C(=O)NCC(=O)N[C@@H](CCCN)C(=O)N[C@@H](CC(=O)O)C(=O)N[C@H](C)C(=O)N[C@@H](CC(=O)O)C(=O)NCC(=O)N[C@H](CO)C(=O)N[C@@H]([C@H](C)CC(=O)O)C(=O)N[C@@H](CC(=O)c2ccccc2N)C(=O)O[C@@H]1C [Daptomycin],22
2,NC(=O)[C@@H]1CSSCCC(=O)N[C@@H](CCCCN=C(N)N)C(=O)NCC(=O)N[C@@H](CC(=O)O)C(=O)N[C@@H](Cc2c[nH]c3ccccc23)C(=O)N2CCC[C@H]2C(=O)N1 [Eptifibatide Acetate],22
3,CN1CCC(=C2c3ccccc3CCn3c(C=O)cnc32)CC1 [Alcaftadine],19.3 ± 2.5
4,O=C([O-])c1ccccc1O.[Na+] [Sodium salicylate],14
5,O=C(O[C@H]1CN2CCC1CC2)N1CCc2ccccc2[C@@H]1c1ccccc1 [Solifenacin succinate],27.3 ± 2.9
6,CN(C)[C@@H]1C(O)=C(C(N)=O)C(=O)[C@@]2(O)C(O)=C3C(=O)c4c(O)ccc(Cl)c4[C@@](C)(O)[C@H]3C[C@@H]12 [Chlortetracycline HCl],23 ± 6.9
7,COc1ccc(CNc2nc(N3CCC[C@H]3CO)ncc2C(=O)NCc2ncccn2)cc1Cl [Avanafil],18
8,CC[C@@H]1/C=C(\C)C[C@H](C)C[C@H](OC)[C@H]2O[C@@](O)(C(=O)C(=O)N3CCCC[C@H]3C(=O)O[C@H](/C(C)=C/[C@@H]3CC[C@H](Cl)[C@H](OC)C3)[C@H](C)[C@@H](O)CC1=O)[C@H](C)C[C@@H]2OC [Pimecrolimus],17.7 ± 4
9,CN1CCOC(c2ccccc2)c2ccccc2C1 (configuration not stated) [Nefopam HCl],20
10,CO[C@H]1/C=C/O[C@@]2(C)Oc3c(C)c(O)c4c(O)c(c(/C=N/N5CCN(C)CC5)c(O)c4c3C2=O)NC(=O)/C(C)=C\C=C\[C@H](C)[C@H](O)[C@@H](C)[C@@H](O)[C@@H](C)[C@H](OC(C)=O)[C@@H]1C [Rifampin],12
11,"CCCS(=O)(=O)Nc1ccc(F)c(C(=O)c2c[nH]c3ncc(-c4ccc(Cl)cc4)cc23)c1F [Vemurafenib (PLX4032, RG7204)]",14 ± 1.7
12,Clc1ccc(CCC(Cn2ccnc2)Sc2c(Cl)cccc2Cl)cc1 (configuration not stated) [Butoconazole nitrate],16
13,Nc1ccc(S(=O)(=O)Nc2ncccn2)cc1 [Sulfadiazine],12
14,Nc1ccc(S(=O)(=O)Nc2ncccn2)cc1 [Sodium sulfadiazine],18.2 ± 3.1
15,N=C(N)NC(=N)N1CCOCC1 [Moroxydine HCl],19.3 ± 6.3
16,Cc1cc(-n2c(=O)[nH]c(=O)n(C)c2=O)ccc1Oc1ccc(SC(F)(F)F)cc1 [Toltrazuril],15.7 ± 2.9
17,Clc1ccc(Nc2nnc(Cc3ccncc3)c3ccccc23)cc1 [Vatalanib (PTK787) 2HCl],25
18,CNC(=O)[C@H](Cc1ccccc1)NC(=O)[C@H](CC(C)C)[C@H](CSc1cccs1)C(=O)NO [Batimastat (BB-94)],9 ± 1.7
19,CNC(=O)[C@@H](NC(=O)[C@H](CC(C)C)[C@H](O)C(=O)NO)C(C)(C)C [Marimastat(BB-2516)],11.7 ± 1.1
20,"CNC(=O)[C@H](Cc1c[nH]c2ccccc12)NC(=O)[C@@H](CC(=O)NO)CC(C)C [Ilomastat (GM6001, Galardin)]",15
